In ChEMBL document CHEMBL4513146, “CO-ADD screening of Karazin Kharkiv National University (Ukraine) compounds”:
Results with a measured potency or affinity are listed apart.

These molecules were tested on Staphylococcus aureus. Conditions: Concentration 32 ug.mL-1;; ASSAY_TEST Inhibition of Bacterial Growth; detection method Absorption (OD600); MEDIA CAMHB; plate type 384well; NBS; CORNING #3640; time 18 hr.
COc1ccc(NC(=O)Cn2nc3c(Oc4ccccc4)nccn3c2=O)cc1OC showed an Inhibition of 1.69%. For COc1ccccc1Cn1c(=O)c2sccc2n2c(=O)n(Cc3ccc(Br)cc3)nc12, the Inhibition was 5.17%. Cc1cc2nn(CC(=O)Nc3ccc(F)cc3Cl)c(=O)n2c(Nc2ccc(F)cc2)n1 was tested, and the Inhibition was 4.61%. With Cc1nnc2c(=O)n(CC(=O)Nc3ccc(C(C)C)cc3)c3ccccc3n12 the Inhibition was 18.68%. In the case of O=c1c2sccc2n2c(=O)n(Cc3ccccc3Cl)nc2n1CCc1ccccc1, the Inhibition is reported as 10.44%. CCCCOc1ccc(-c2cc3c4nnc(SCC(=O)Nc5cc(C)ccc5OC)n4ccn3n2)cc1 was tested, and the Inhibition was -29%. CCc1ccccc1Sc1nccn2c(=O)n(CC(=O)NCc3ccc(OC)cc3)nc12 showed an Inhibition of -5.48%. For CC(C)c1nnc2c(SCC(=O)Nc3cccc(Cl)c3)nc3ccccc3n12, the Inhibition was 8.54%. Work on COc1ccc(NC(=O)c2ccc3nn(CC(=O)Nc4ccc(C(F)(F)F)cc4)c(=O)n3c2)cc1 yielded an Inhibition of 9.76%. With CC(=O)c1cccc(NC(=O)CSc2nnc3ccc(C(=O)Nc4cccc(F)c4)cn23)c1 the Inhibition was 12.95%. Cc1cccc(CN(c2cc(C)cc(C)c2)S(=O)(=O)c2cccn3c(C)nnc23)c1 showed an Inhibition of 6.42%. Work on Cc1ccc(NC(=O)Cn2nc3ccc(-c4ccc(Cl)cc4)nn3c2=O)cc1 yielded an Inhibition of 0.77%. CC(C)c1ccc(NC(=O)Cn2nc3c(SCc4ccccc4)nccn3c2=O)cc1 was tested, and the Inhibition was 1.97%. COc1ccc(-c2cc3c4nn(CC(=O)NCc5ccccc5Cl)c(=O)n4ccn3n2)cc1 showed an Inhibition of 8.73%. With Cc1ccc(N(Cc2cccc(C)c2)S(=O)(=O)c2cccn3c(C)nnc23)cc1 the Inhibition was -2.01%. CCCCc1ccc(NC(=O)Cn2nc3ccc(-c4ccc(C)c(C)c4)nn3c2=O)cc1 was tested, and the Inhibition was 7.91%. In the case of CCc1ccc(NC(=O)Cn2nc3n(Cc4cccs4)c(=O)c4sccc4n3c2=O)cc1, the Inhibition is reported as -0.38%. Work on O=C(CSc1nnc2ccc(C(=O)NCc3ccccc3)cn12)Nc1ccccc1Br yielded an Inhibition of 7.29%. In the case of Cc1ccc(NC(=O)Cn2nc3ccc(-c4ccc(Cl)cc4)nn3c2=O)cc1F, the Inhibition is reported as 3.27%. Molecule CCOC(=O)c1ccccc1NC(=O)Cn1nc2c(Oc3ccc(C)cc3)nccn2c1=O has an Inhibition of -14.8%. Work on CCc1ccc(N(Cc2ccccc2F)S(=O)(=O)c2cccn3c(CC)nnc23)cc1 yielded an Inhibition of -9.17%. In the case of Cc1cc2nn(CC(=O)Nc3ccc4c(c3)OCCO4)c(=O)n2c(Nc2ccccc2C)n1, the Inhibition is reported as 9.51%. N#Cc1ccc(NC(=O)Cn2nc3c(SCc4ccc(Cl)cc4)nccn3c2=O)cc1 gave an Inhibition of 9.38%. With CCc1cccc(C)c1NC(=O)Cn1nc2ccc(SCc3ccc(Cl)cc3)nn2c1=O the Inhibition was -4.43%. O=C(Cn1nc2ccc(Sc3ccccc3)nn2c1=O)Nc1ccc(F)c(Cl)c1 was tested, and the Inhibition was 8.3%. In the case of Cc1ccccc1CN(c1ccc(C(C)C)cc1)S(=O)(=O)c1cccn2c(C)nnc12, the Inhibition is reported as 9.54%. Work on CC(=O)c1ccc(N2CCN(C(=O)CCc3nnc4c5cc(-c6ccccc6)nn5ccn34)CC2)cc1 yielded an Inhibition of 11.68%. For COc1ccc(NC(=O)CSc2nc3ccccc3n3c(C(C)C)nnc23)c(OC)c1, the Inhibition was 1.68%. In the case of CC(=O)c1cccc(NC(=O)Cn2nc3c(N4CCN(c5ccccc5C)CC4)nccn3c2=O)c1, the Inhibition is reported as 17.73%. For CCOc1ccc(-n2ccn3c(SCC(=O)NCc4ccccc4Cl)nnc3c2=O)cc1, the Inhibition was 3.68%. COc1ccc(N(Cc2cc(F)cc(F)c2)S(=O)(=O)c2ccc3nnc(C)n3c2)cc1 gave an Inhibition of 12.66%. Work on CCN(CCCNC(=O)CCc1nnc2ccc(-c3ccccc3)nn12)c1ccccc1 yielded an Inhibition of 5.66%. CCc1ccccc1NC(=O)Cn1nc2cc(C)nc(Nc3ccc(F)c(C)c3)n2c1=O was tested, and the Inhibition was -15.94%. For COc1ccc(-c2cc3c4nn(CC(=O)Nc5ccccc5OC)c(=O)n4ccn3n2)cc1, the Inhibition was 2.83%. CCC(Sc1nnc2c(=O)n(-c3cccc(OC)c3)ccn12)C(=O)Nc1cc(C)ccc1C (stereo not given) showed an Inhibition of 5.06%. For O=C(Cn1nc2c3cc(-c4ccccc4)nn3ccn2c1=O)N1CCCc2ccccc21, the Inhibition was 4.94%. Molecule Cc1ccc(NC(=O)Cn2nc3c(SCc4ccc(Cl)cc4)nccn3c2=O)c(C)c1 has an Inhibition of 10.91%. Work on Cc1ccc(-c2cc3c4nn(CC(=O)NCc5ccc(Cl)cc5)c(=O)n4ccn3n2)cc1C yielded an Inhibition of 6.87%. Cc1ccc(N(CC(=O)OC(C)(C)C)S(=O)(=O)c2ccc3nnc(C)n3c2)cc1 gave an Inhibition of 2.37%. CCC(C)NC(=O)CSc1nnc2c(=O)n(Cc3ccc(F)cc3)ccn12 (stereo not given) showed an Inhibition of 1.4%.
